The record followed here is PubChem BioAssay (NCATS).

Several values for one entry are separate records, joined by “and”; a condition that tells them apart may be missing. Equal entries are not always repeated. Results filed as inconclusive are left out. More than one record can exist for a structure, and the calls need not agree. Activity calls are given as the source filed them. Calls follow the shape of the dose curve; as a rule, active = well fitted inhibition curve with a large enough effect; inconclusive = small, poorly fitted or top-dose-only effect; inactive = flat fitted curve, though single readings scatter.

Assay [1] deals with PC49. The assay is described as follows: qHTS profiling for inhibitors of Plasmodium falciparum proliferation (AID 504749). Also: potency is read from the fitted curve at half-maximal effect. The conditions noted are these: P. falciparum in erythrocytes, SYBR Green DNA, 72 h; series mostly up to 28.7 µM. Put shortly:
(§1)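 Quantitative HTS: compounds pinned into medium, infected erythrocytes added (0.3% parasitemia, 2.5% hematocrit), 72 h culture at 37 C under 5% CO2. Saponin/Triton lysis with SYBR Green I, overnight RT, then fluorescence read.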
Background: qHTS replaces the single test concentration by a dilution series.

In assay [2] the test system is SC27B. The description is as above. To be noted: P. falciparum in erythrocytes, SYBR Green DNA, 72 h; series mostly up to 28.7 µM. Put shortly: as §1
Assay [3] deals with TAB109. Described as above. The conditions noted are these: P. falciparum in erythrocytes, SYBR Green DNA, 72 h; series mostly up to 28.7 µM. Put shortly:
as §1

Assay [4] deals with TAB113. The description is as above. The conditions noted are these: P. falciparum in erythrocytes, SYBR Green DNA, 72 h; series mostly up to 28.7 µM. Put shortly:
as §1

The subject of assay [5] is TAB165. The assay is described as above. To be noted: P. falciparum in erythrocytes, SYBR Green DNA, 72 h; series mostly up to 28.7 µM. Put shortly:
as §1

For assay [6], the system named is CRL-7250. The assay is described as follows: Cytotoxic Profiling of Annotated Libraries Using Quantitative High-Throughput Screening (AID 1296008). As to max response: % is scaled to controls: 0 for no effect and ±100 for the full control effect. To be noted: Five cell lines viability, CellTiter-Glo ATP luminescence, 48-72 h; max response: stronger effect = lower value. Put shortly:
(§2)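 Compounds were pin-transferred onto cells and incubated 48 or 72 hr at 37 degree Celsius, 95% humidity. CellTiter-Glo was added, plates sat 10 min at room temperature, then ATP-coupled luminescence was imaged as the viability read-out.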
(Cellular ATP, detected with luciferase, serves as a proxy for viable cell number.)

The subject of assay [7] is HaCat. The description is as above. The conditions noted are these: Five cell lines viability, CellTiter-Glo ATP luminescence, 48-72 h; max response: stronger effect = lower value. Put shortly:
as §2

For assay [8], the system named is KB-3-1. Described as above. The conditions noted are these: Five cell lines viability, CellTiter-Glo ATP luminescence, 48-72 h; max response: stronger effect = lower value. Put shortly:
as §2

The test system of assay [9] is NIH3T3. The assay is described as above. The conditions noted are these: Five cell lines viability, CellTiter-Glo ATP luminescence, 48-72 h; max response: stronger effect = lower value. Put shortly: as §2
Assay [10] relates to HACAT. The assay is described as follows: qHTS assay to identify novel small-molecules to repurpose for Merkel cell carcinoma treatment (AID 1296009). Also: potency is read from the fitted curve at half-maximal effect. To be noted: MCC and control cell lines, CellTiter-Glo viability, 72 h. Put shortly: (§3)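 Viability readout: ATP luminescence (CellTiter-Glo) after 72 hr drug exposure at 37 degree celsius. Dose-response format was 8 points for NPC and 11 points for MIPE; data normalized to in-plate controls.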

In assay [11] the test system is HEK293T. The description is as above. To be noted: MCC and control cell lines, CellTiter-Glo viability, 72 h. Put shortly:
as §3

For assay [12], the system named is MCC-13. Described as above. To be noted: MCC and control cell lines, CellTiter-Glo viability, 72 h; series mostly up to 46 µM. Put shortly:
as §3

Assay [13] deals with MCC-26. Described as above. The conditions noted are these: MCC and control cell lines, CellTiter-Glo viability, 72 h; series mostly up to 46 µM. Put shortly: as §3
The test system of assay [14] is MKL-1. The description is as above. To be noted: MCC and control cell lines, CellTiter-Glo viability, 72 h; series mostly up to 46 µM. Put shortly:
as §3

Assay [15] concerns MKL-2. The description is as above. The conditions noted are these: MCC and control cell lines, CellTiter-Glo viability, 72 h; series mostly up to 46 µM. Put shortly: as §3
Assay [16] concerns UISO. The assay is described as above. The conditions noted are these: MCC and control cell lines, CellTiter-Glo viability, 72 h; series mostly up to 46 µM. Put shortly: as §3
Assay [17] relates to WaGa. The description is as above. To be noted: MCC and control cell lines, CellTiter-Glo viability, 72 h; series mostly up to 46 µM. Put shortly:
as §3

Assay [18] has as its system W2. The assay is described as follows: qHTS profiling for inhibitors of Plasmodium falciparum proliferation (AID 504749). Also: potency is read from the fitted curve at half-maximal effect. To be noted: P. falciparum in erythrocytes, SYBR Green DNA, 72 h; series mostly up to 28.7 µM. Put shortly: as §1
For assay [19], the system named is HEK293. The assay is described as follows: Cytotoxic Profiling of Annotated Libraries Using Quantitative High-Throughput Screening (AID 1296008). As to max response: % is scaled to controls: 0 for no effect and ±100 for the full control effect. The conditions noted are these: Five cell lines viability, CellTiter-Glo ATP luminescence, 48-72 h; max response: stronger effect = lower value. Put shortly: as §2
Assay [20] has as its system NIH3T3. Briefly: qHTS assay to identify novel small-molecules to repurpose for Merkel cell carcinoma treatment (AID 1296009). Also: potency is read from the fitted curve at half-maximal effect. To be noted: MCC and control cell lines, CellTiter-Glo viability, 72 h; at 44.8 µM (top of the series) unless noted. Put shortly: as §3
The mark [21] stands for this setting: at 44.8 µM (top of the series) unless noted.
Also: nearly all actives have a fitted effect of over 60% in size.

On to `CN1CCN(c2c(F)cc3c(=O)c(C(=O)O)cn4c3c2OCN4C)CC1`, for which the Potency entry in assay [1], in assay [2], in assay [3], in assay [4], in assay [5] and in assay [12] was “inactive” in each case. Further, the Potency result in assay [13], in [14], in assay [15], in assay [16] and in assay [17] was “inactive” each time. Besides, the max response is -0.174% (inactive) in assay [6]; -7.62% (inactive) in assay [8]; 2.5% (inactive) and 4.99% (inactive) in assay [9]. Also, the outcome in assay [6], in assay [7], in assay [8], in assay [10] (at 17.4 µM (top of the series)) and in assay [10] (at 44.8 µM (top of the series)) was inactive. Besides, in assay [11] (setting [21]), the outcome was “inactive [at 17.4 µM]”.
As for `Cc1oc(=O)oc1CN1CCN(c2cc3c(cc2F)c(=O)c(C(=O)O)c2n3C(C)S2)CC1` (stereo unspecified), the Potency entry in [1], in assay [12], in [14], in assay [15], in assay [16] and in assay [17] was “inactive” each time. The Potency in assay [2] was 8.91 µM (active); in assay [3], 4.47 µM (active); in assay [4] it was 7.94 µM (active); in assay [5], 5.01 µM (active); in assay [18], 4.78 µM (active). For the same compound, the max response in [6] is -3.57% (inactive) and 1.83% (inactive); in assay [19] it was 0.387% (inactive) and 0.715% (inactive); in [8], 23.6% (inactive); in [9] it was -0.29% (inactive). Besides, the call in [7], in assay [8], in [9], in assay [10] (setting [21]) and in [20] was inactive.
As to `COc1cc(NS(=O)(=O)c2ccc(N)cc2)nc(OC)n1`, the Potency result in assay [1], in [2], in [3], in [4], in assay [5] and in assay [18] was “inactive” throughout. Also, the Potency result in assay [12], in assay [13], in assay [14], in assay [15], in [16] and in assay [17] was “inactive” throughout. Moreover, the max response in assay [6] was -1.11% (inactive) and -2.3% (inactive); in assay [19] it was 4.64% (inactive) and 3.91% (inactive); in assay [8], 3.08% (inactive); in [9], -5.03% (inactive) and -1.81% (inactive). Also, the outcome in assay [7], in assay [8] and in assay [10] (setting [21]) was inactive.
As for `NC(=O)c1cccc(N)c1`, the max response in assay [6] was -10% (inactive); in assay [19] it was -4.67% (inactive); in assay [7], -6.72% (inactive). The outcome in assay [8], in [9] and in assay [20] was inactive. Further, the Potency entry in assay [12], in assay [13], in assay [14], in assay [15], in [16] and in [17] was “inactive” throughout.
For `COc1cccc(N(C)C(=S)Oc2ccc3c(c2)CCCC3)n1`, the Potency entry in assay [1], in [2], in [3], in assay [12], in [13] and in assay [14] was “inactive” throughout. For the same compound, the Potency result in assay [15], in assay [16] and in assay [17] was “inactive” in each case. Further, the outcome in assay [6], in assay [7] and in [10] (setting [21]) was inactive. Besides, the max response in assay [19] is -19.3% (inactive); in [8], -2.71% (inactive) and 6.85% (inactive); in assay [9], 2.09% (inactive).
Take `NC(=O)N1c2ccccc2CC(=O)c2ccccc21`: the Potency result in [1], in assay [2], in [3], in [4], in assay [5] and in [18] was “inactive” in each case. Also, the Potency entry in assay [12], in assay [13], in assay [14], in assay [16] and in [17] was “inactive” each time. In addition, the max response was 1.16% (inactive) and -4.89% (inactive) in [6]; -10.3% (inactive) and 3.64% (inactive) in assay [8]. The call in assay [19], in [7], in [9], in assay [10] (setting [21]), in assay [11] (setting [21]) and in assay [20] was inactive. For the same compound, the Potency in [15] is 6.68 µM (active) and inactive.
Consider `CCOCC(O)COc1ccc(NC(=O)CC[S+](C)C)cc1` (stereo unspecified), for which the Potency entry in assay [1], in assay [2], in assay [3], in assay [4], in assay [5] and in assay [18] was “inactive” throughout. Also, the Potency entry in assay [12], in [13], in [14], in [15], in assay [16] and in assay [17] was “inactive” in each case. For the same compound, the max response in [6] is -11.9% (inactive) and -0.62% (inactive); in [7] it was 4.61% (inactive); in [8] it was -5.04% (inactive); in [9] it was 4.96% (inactive) and 4.72% (inactive). The result in assay [7], in assay [8] and in assay [10] (setting [21]) was inactive.
Consider `CCCCS(=N)(=O)CCC(N)C(=O)O` (stereo unspecified), for which the max response in assay [6] is -8.66% (inactive); in assay [19] it was -11.7% (inactive); in assay [8], -5.13% (inactive); in [9] it was -0.0148% (inactive). Further, the call in [7] and in [10] (setting [21]) was inactive. For the same compound, the Potency entry in assay [13], in assay [14], in [16] and in assay [17] was “inactive” in each case.
With `CC(C)OC(=O)C(C(=O)OC(C)C)=C1SC=CS1`, the Potency entry in assay [1], in assay [2], in [3], in [4], in [5] and in assay [18] was “inactive” in each case. Further, the Potency result in assay [12], in assay [14], in assay [15], in [16] and in assay [17] was “inactive” each time. For the same compound, the result in assay [6], in assay [7], in [8], in [9], in assay [10] (setting [21]) and in [20] was inactive. The max response in assay [7] is -22% (inactive); in assay [8], 13.9% (inactive); in assay [9], 0.152% (inactive).
In the case of `O=c1oc2c(O)c(O)cc3c(=O)oc4c(O)c(O)cc1c4c23`, the Potency entry in assay [1], in assay [12], in [13], in [14], in assay [15] and in assay [16] was “inactive” in each case. For the same compound, the Potency result in [17] is “inactive”. The Potency in assay [5] is 1.41 µM (active); in assay [18] it was 1.9 µM (active). Further, the max response was -1.07% (inactive) in assay [6]; 0.0618% (inactive) and -16.9% (inactive) in assay [7]; -24.2% (inactive) and 0.262% (inactive) in assay [8]; 2.17% (inactive) in assay [9]. Besides, the outcome in assay [19], in [11] (at 17.4 µM (top of the series)) and in assay [11] (at 44.8 µM (top of the series)) was inactive.
